Screens as filed in PubChem.
The list is not random: actives were taken first. Their share in the collection is about 5.7%.
rCAG RNA binder – binders of r(CAG) RNA repeats, primary screen, biochemical, fluorescence. r(CAG) RNA repeat, TO-PRO-1 dye displacement fluorescence. inhibition, % at 3 µM. 370,000 compounds, 1.3% hits;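 active = inhibition above the plate cutoff, the mean of all test compounds on that plate plus 3 SD, cut at about 35% in these data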;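 also: 0% = DMSO alone and 100% = 100 µM mitoxantrone as full dye displacement; higher means more dye released from RNA so lower well fluorescence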
NR3A LBD binder – binders of NR3A ligand-binding domain, primary screen, biophysical, differential scanning fluorimetry, uHTS | Glutamate receptor ionotropic, NMDA 3A (GRIN3A) ligand-binding domain | NR3A LBD differential scanning fluorimetry, Tm shift; 0% = protein alone, 100% = glycine-bound protein | 340,000 compounds, 2.5% hits | AID 1259313, 2017 | Tm shift relative to glycine control, % at 25 µM;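 active = melting temperature shift of at least 10% of the positive control shift, at one fixed dose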
FAS-TE inh – FAS thioesterase domain inhibitors, primary screen, biochemical, fluorescence intensity, uHTS; AID 602261, 2012; inhibition, % at 15 µM; Fatty acid synthase (Homo sapiens), P49327; 360,000 compounds, 0.67% hits; recombinant FAS-TE, OMFH fluorogenic substrate, fluorescence endpoint;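 active = compounds whose normalised, plate-corrected inhibition of enzyme fluorescence in the single-dose primary screen is 50% or more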;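 also: 0% = DMSO with enzyme and 100% = substrate without enzyme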
MPTP inh – mitochondrial permeability transition pore inhibitors, primary screen, biochemical, isolated mouse mitochondria, absorbance. Ca2+ swelling absorbance, 30 min. inhibition, % at 10 µM. 360,000 compounds, 1.4% hits;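 active = inhibition of 50% or more, scaled per plate between neutral and stimulator controls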;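 also: 0% = DMSO wells given calcium and 100% = 1 mM EGTA wells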
Myeloid diff MLP – induction of myeloid progenitor differentiation, primary screen, cell-based, flow cytometry, MLPCN library. ER-HoxA9 myeloid progenitors, lysozyme-GFP differentiation. calls only at 10 µM. 360,000 compounds, 1% hits. AID 624256, 2012;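 active = normalized GFP-positive differentiation at or above the plate's own cutoff, the solvent-only control mean plus 3 SD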;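 also: cells exposed to compound for four days before flow analysis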
* = called active by the depositor; i = inactive; nt = no result shown; + = active, no number.

SMILES | rCAG RNA binder | NR3A LBD binder | FAS-TE inh | MPTP inh | Myeloid diff MLP
C[C@@H]1CCN(C2CC2)S(=O)(=O)c2c(cccc2N2CC[C@H](N(C)C)C2)O1 | 5 | nt | nt | nt | nt
CC(C)(C)N(Cc1cn(Cc2ccccc2)nn1)S(=O)(=O)c1ccc(F)cc1Br | 0 | nt | nt | nt | nt
CC(C)S(=O)(=O)c1csc(C(=O)NNC(=O)Nc2ccccc2)c1Cl | 15 | -1 | -3 | 2 | i
COc1cc(/C=C/C(=O)c2ccc3c(c2)OCCO3)cc(Br)c1OCC(=O)N(C)C | 7 | 0 | -6 | 0 | +
CN(Cc1ccnc2ccccc12)C(=O)C1CCC(=O)N(Cc2ccccc2F)C1 (stereo not given) | -1 | 0 | -3 | 1 | i
CCC(C)(C)NC(=O)C(NS(=O)(=O)c1cccs1)c1ccccc1 (stereo not given) | 0 | 31* | -4 | 0 | nt
CC(=O)C1=C(O)C(=O)N(CCCn2ccnc2)C1c1ccc(Br)cc1 (stereo not given) | 4 | 1 | -8 | 1 | +
O=C(N/N=C/c1c[nH]c2ccccc12)c1cccc(O)c1 | 3 | 26* | -2 | 1 | i
COCCNC(=O)c1ccccc1NC(=O)c1ccc(OC)c(OC)c1 | -5 | -1 | -3 | 0 | +
O=C(O)c1cccc(S(=O)(=O)Nc2cccc(S(=O)(=O)Nc3ccc(Br)cc3)c2)c1 | 31 | -2 | -1 | -1 | i
COc1ccc(OC)c(Nc2nc(-c3ccccc3O)nc3ccccc23)c1 | 5 | -3 | 15 | 2 | i
Cc1ccc(S(=O)(=O)N(C)C)cc1NC(=S)Nc1ccc2[nH]c(=O)[nH]c2c1 | 2 | -1 | -4 | -2 | i
CC(=O)c1ccc(-c2ccccc2C2=CC(=O)CC(C)(C)C2=O)cc1 | 3 | nt | nt | nt | nt
OC(CNCc1ccccc1)(c1ccccc1)c1ccccc1 | -7 | 0 | -1 | -1 | i
Cc1cc(C)n(CC(=O)NNC(=O)c2ccc(S(C)(=O)=O)cc2)n1 | 3 | -1 | -1 | -1 | i
O=C(CSc1nc2ccccc2s1)NNC(=O)Nc1ccc(Cl)c(Cl)c1 | 17 | 26* | 14 | 2 | i
CS(=O)(=O)Nc1ccccc1C(=O)Nc1cccc(Cl)c1 | 13 | 1 | -4 | 28 | i
CC(C)c1c(C(=O)N/N=C/c2ccc(OCc3ccc(F)cc3)cc2)nnn1-c1nonc1N | 2 | 29* | 10 | 1 | i
CC(=O)Nc1ccc2c(c1)Cc1cc(N3C(=O)C=CC3=O)ccc1-2 | 8 | 24* | 2 | 4 | i
O=C(CSc1nc2[nH]ncc2c(=O)[nH]1)Nc1ccccc1C(F)(F)F | 1 | 1 | -4 | -1 | i
CC1(c2nnnn2C2CCCC2)CCC(=O)N1c1ccc2c(c1)OCCO2 (stereo not given) | -1 | nt | nt | 0 | i
COc1ccc(/C=N/NC(=O)c2ccc3ccccc3c2)cc1OS(=O)(=O)c1ccc(NC(C)=O)cc1 | 21 | 28* | 30 | 1 | nt
CCN1CCN(CCCNC(=O)Cn2nc(C)n3nc(-c4ccccc4)cc3c2=O)CC1 | -1 | -1 | -5 | 0 | i
O=C1NC(=S)S/C1=C/c1ccc(N2CCOCC2)o1 | nt | -2 | -43 | 40 | +
Cc1ccc(Nc2ccc(C(F)(F)F)cc2[N+](=O)[O-])cc1 | -2 | 11* | 17 | 2 | i
SMILES | rCAG RNA binder | NR3A LBD binder | FAS-TE inh | MPTP inh | Myeloid diff MLP
Cc1sc2ncnc(N(C)Cc3cccs3)c2c1C | -4 | 11* | 11 | 9 | i
COc1cc2c(cc1NC(=O)Nc1ccc(C)cc1)oc1ccccc12 | 22 | 29* | 29 | 25 | i
O=C(Nc1ccc(NC(=O)c2cccs2)c(Cl)c1)c1cccs1 | 7 | 13* | 6 | 0 | i
CC1=Nc2cccc3cccc(c23)N1 | 9 | -4 | -3 | 0 | +
O=S1(=O)c2ccc(Br)cc2OC[C@@H](c2ccccc2)N1Cc1cn(CCC2OCCCO2)nn1 | 6 | nt | nt | nt | nt
OC[C@H]1O[C@@H](O[C@@H]2[C@@H](CO)O[C@@](O)(CO)[C@H]2O)[C@H](O)[C@@H](O)[C@H]1O | 2 | 3 | -4 | -4 | i
